Assay outcomes (PubChem)
TWEAK-Fn14 inh: inhibitors of TWEAK-Fn14 signaling, primary screen, luciferase reporter cells, uHTS; inhibition, % at 10 µM; TWEAK-stimulated Fn14 reporter cells, luciferase luminescence, 8 h; 2% of 360,000 active; AID 1159606, 2016; in the data active means inhibition above about 50%
HIF-2a inh: HIF-2a reporter inhibitors, primary screen, luminescence, 786-0 RCC cells | 786-0 RCC cells HIF-2a reporter, luciferase luminescence, overnight | inhibition, % at 18.8 µM | 0.72% of 360,000 active | AID 624352, 2012;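 active means inhibition of the luminescence signal of 40% or more relative to plate controls, in a single-dose primary screen at 18.75 µM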
Peg3 prom inh: Peg3 promoter-driven luciferase inhibitors, primary screen, cell-based, HeLa, luciferase luminescence. HeLa PEG-Prom luciferase reporter, overnight. inhibition, % at 20 µM. 1.7% of 360,000 active. AID 588405, 2011;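 active means inhibition of at least 50% at 20 µM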
TROY NFkB inh: inhibitors of TROY-driven NF-kB signaling, primary screen, Q293 LMP1-TROYcd cells, NF-kB luciferase, uHTS. Q293 LMP1-TROYcd NF-kB luciferase reporter, 4 h. inhibition, % at 10 µM. 0.98% of 360,000 active. AID 1347056, 2019;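 active means compounds whose plate-normalised and pattern-corrected inhibition of the luciferase reporter signal at the single screening dose is 50% or more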
KKLEB cytotox: cytotoxicity in KKLEB CF airway cells, primary screen, cytotoxicity control for CF NF-kB inhibitor project, cell-based, uHTS, fluorescence assay plates. activity change (cytotoxicity), % at 5 µM. KKLEB CF airway cells viability, ATPlite luminescence, overnight; hits give low values; cells stimulated with P. aeruginosa culture filtrate. 0.36% of 360,000 active;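 active means corrected activity change at or below -50% at 5 µM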
CF NFkB inh: inhibitors of PAF-induced NF-kB signaling, primary screen, cell-based, GFP fluorescence, uHTS. KKLEB NF-kB-GFP reporter, GFP fluorescence overnight. inhibition, % at 5 µM. 0.86% of 360,000 active. AID 588850, 2011;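 active means at least 50% inhibition at 5 µM, scaled per plate between neutral and stimulator controls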;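 further: PAF is a Pseudomonas aeruginosa culture filtrate used as stimulus; plate controls were PAF-stimulated DMSO wells for no effect and unstimulated DMSO wells for full effect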
The depositor's hits bear a star; . = no result given. Only some compounds are listed: those with a hit (about 4% of all), similar ones and a draw of the others.

SMILES	TWEAK-Fn14 inh	HIF-2a inh	Peg3 prom inh	TROY NFkB inh	KKLEB cytotox	CF NFkB inh
O=c1c(C=NCc2cccnc2)c(C(F)(F)F)[nH]n1-c1nc2ccccc2s1	77.3*	-20.0	-70.0	48.4	-1.4	3.1
COCC(=O)Nc1cc(Cl)ccc1C	-1.0	2.0	8.8	-3.4	-1.7	9.8
O=C(c1ccc(S(=O)(=O)Cc2cc(F)ccc2F)c([N+](=O)[O-])c1)N1CCCCC1	62.0*	8.0	20.1	12.0	-24.1	47.0
C/C(=N\NC(=O)c1c(C)nc2ccccn12)c1cccc([N+](=O)[O-])c1	13.9	2.0	5.6	19.6	0.4	-15.3
COc1cc(OC)cc(-c2nnc(NC(=O)Cc3ccc(F)cc3)o2)c1	-26.0	5.0	20.8	6.7	6.2	-1.3
O=c1c2c3c(sc2ncn1/N=C/c1ccc([N+](=O)[O-])o1)CCCC3	63.7*	1.8	9.1	12.9	-1.1	-0.1
CN(C)CCNc1cccc2sc3ccc(O)cc3c(=O)c12	-77.2	42.6*	99.1*	-66.0	-28.8	-65.7
Cc1cc(Cl)c2oc(C(=O)N3CCN(c4ccncc4)CC3)c(C)c2c1	-0.9	21.9	91.9*	-6.2	-11.9	17.7
CCN(CC)CCOC(=O)c1ccc(NC(=O)CCCN2C(=O)S/C(=C/c3ccc(OC)cc3)C2=S)cc1	72.5*	78.8*	107.6*	45.0	-0.6	28.6
CC(=O)c1c(C(C)=O)c(C)n(NC(=O)c2ccncc2)c1C	52.5*	13.5	-1.4	.	-0.7	-13.0
COc1ccc(-c2csc(NC(=O)c3ccc(S(C)(=O)=O)cc3)n2)cc1	12.4	-135.7	-150.8	27.0	11.9	-11.0
N#CCc1nc(-c2cc3ccccc3oc2=O)cs1	-20.0	-145.9	-74.2	-42.9	13.9	-16.6
CCc1ccc(CN(C)C(=O)CCc2nc3ccccc3n(-c3ccc(OC)cc3)c2=O)cc1	51.8*	16.5	57.0*	53.6*	-8.3	24.3
CCOC(=O)N1CCN(S(=O)(=O)c2ccc(C(=O)Nc3nc4ccccc4s3)cc2)CC1	35.1	-0.7	3.4	8.1	11.8	-10.5
COc1ccc(Nc2ncc(C(=O)N3CCN(c4ccc(F)cc4)CC3)c3ccccc23)cc1	53.5*	6.6	59.5*	22.6	-20.3	24.3
CCCC(C(=O)NCCC(C)C)N(Cc1ccc(OC)cc1)C(=O)c1snc(C(N)=O)c1N (configuration not stated)	-5.7	-2.8	8.7	-7.1	1.9	-5.7
CNC(=O)c1[nH]cnc1C(=O)Nc1cccc(Cl)c1	5.6	-93.8	-150.6	-5.1	-9.4	9.5
C[C@H](O)C#Cc1cnc2c(c1)C(=O)N([C@H](C)CO)C[C@@H](C)[C@H](CN(C)C(=O)Nc1ccc(C(F)(F)F)cc1)O2	-14.0	0.5	-22.8	-6.7	-8.0	-10.1
Cc1cn([C@@H](CCCCNC(=O)OC(C)(C)C)C(=O)NCCCCCCCCCCC(=O)N2CCN(C(=O)OC(C)(C)C)CC2)nn1	87.7*	4.8	84.5*	70.4*	-3.6	4.9
C=CCNC(=O)NC(=O)COC(=O)c1ccccc1Sc1ccc(C(F)(F)F)cc1[N+](=O)[O-]	0.8	21.0	26.3	12.0	-2.2	5.7
CC(Cc1ccsc1)NC(=O)CCc1nnc(CCc2ccccc2)o1 (configuration not stated)	6.7	3.1	-6.5	-23.0	-1.7	7.5
Cc1cccc(/C=C\c2nc3ccccc3c(=O)[nH]2)c1	28.5	-162.4	-149.2	-19.4	-24.8	19.8
O=C(c1cccs1)N1CCN(C(=O)c2cccs2)C1=S	70.3*	0.4	99.2*	28.7	-4.5	43.2
COc1ccc(/C=N/Nc2nc3ccccc3s2)cc1O	74.5*	-276.1	-67.2	60.5*	-22.6	-17.7
COC(=O)N1C(=O)[C@](c2ccccc2)(C2CCCC2)N1C(=O)OC	47.3	26.7	29.9	30.4	-15.5	10.7
COc1ccc(NC(=O)CC2C(=O)N(Cc3ccccc3)C(=S)N2CCN2CCOCC2)cc1 (configuration not stated)	37.2	1.9	1.0	-14.4	-7.0	-19.4
C/C(=N\Nc1ccc(C(=O)O)cc1)c1ccc(Br)cc1	65.8*	-3.8	14.1	13.9	-1.3	15.9
CCCCCCCC(=O)OCC(O)CO (configuration not stated)	-10.9	-5.4	-11.8	-7.2	-59.5*	-8.0
O=c1c2c(nc3cc(-c4ccc(F)cc4)[nH]n13)CCCC2	79.7*	-10.0	-86.5	55.8*	15.9	-37.1
